# Laboratory results from PubChem BioAssay (NCATS).
# Records with an inconclusive call do not appear. Unmarked numbers belong to inactive results. The source made the active and inactive calls. The call rests on the fitted dose curve. Bridge positions count the residues as written; N and C are the ends. Square brackets hold non-standard residues; d marks the D form. Peptide text beside a SMILES is read from it. Orn = NCCC[CH](N)C(=O)O; Mpa = O=C(O)CCS
# Assay: Primary qHTS for Vero E6 cytotoxicity: counterscreen for inhibitors of SARS-S pseudo-typed particle cell entry (AID 1479150)
# Conditions: cell viability; series mostly up to 57.1 µM; activity change, negative = cytotoxicity: at the top concentration
# On the % scale 0 is the no-effect control and ±100 the full control effect.
SMILES,outcome,"activity change, negative = cytotoxicity"
N#Cc1cc(-c2n[nH]c(-c3ccncc3)n2)ccn1,inactive,
CC(C)OC(=O)CCC/C=C\C[C@@H]1[C@@H](CC[C@@H](O)CCc2ccccc2)[C@H](O)C[C@@H]1O,,3.55% [at 11.4 µM]
Cn1nnnc1SCC1=C(C(=O)O)N2C(=O)[C@H](NC(=O)C(O)c3ccccc3)C2SC1 (stereo not given in full),inactive,
C[N+]1(C)C2CC[C@H]1CC(OC(=O)C(O)c1ccccc1)C2 (stereo not given in full),inactive,
COC(=O)N[C@H](C(=O)N1CCC[C@H]1C(=O)Nc1ccc([C@@H]2CC[C@@H](c3ccc(NC(=O)[C@@H]4CCCN4C(=O)[C@@H](NC(=O)OC)C(C)C)cc3)N2c2ccc(C(C)(C)C)cc2)cc1)C(C)C,inactive,
C=CC[N@@+]12CC[C@]34c5ccccc5N5/C=C6\C7N(/C=C(\C53)[C@@H](C[C@@H]41)/C(=C/CO)C2)c1ccccc1[C@@]71CC[N@@+]2(CC=C)C/C(=C\CO)[C@@H]6C[C@@H]12 (stereo not given in full),,-0.921%
CNC(=O)c1c(I)c(C(=O)NCC(=O)Nc2c(I)c(C(=O)O)c(I)c(C(=O)NCCO)c2I)c(I)c(N(C)C(C)=O)c1I,inactive,
C=C1CCN([C@H](C)[C@](O)(Cn2cncn2)c2ccc(F)cc2F)CC1,,-0.926%
O=C(OC1C[C@@H]2CC3C[C@@H](C1)N2CC3=O)c1c[nH]c2ccccc12 (stereo not given in full),inactive,
O=C(Cn1c(=O)sc2ccc(Cl)cc21)N1CCN(CCO)CC1,inactive,
CC(C)[C@H]1CC[C@H](C)C[C@H]1O,,3.8%
CCCCCCCCCCCCCCCCOc1nc2ccc(C)cc2c(=O)o1,,-2.65%
CC(C)(CO)C(O)C(=O)NCCCC(=O)O (stereo not given),,-2.62%
CC1=C(C(=O)OCCN(Cc2ccccc2)c2ccccc2)C(c2cccc([N+](=O)[O-])c2)C(P2(=O)OCC(C)(C)CO2)=C(C)N1 (stereo not given),,2.98%
CN(C)CC(c1ccc(O)cc1)C1(O)CCCCC1 (stereo not given),,0.156%
[2H]C([2H])([2H])C(CCC[C@@H](C)[C@H]1CC[C@H]2/C(=C/C=C3\C[C@@H](O)C[C@H](O)C3=C)CCC[C@]12C)C([2H])([2H])[2H],,-1.01%
CCCCCCCCCCCCCCCC(=O)OC1CCCn2c1nc(C)c(CCN1CCC(c3noc4cc(F)ccc34)CC1)c2=O (stereo not given),inactive,
NS(=O)(=O)c1ccc(-n2nc(C(F)(F)F)cc2-c2ccc(F)cc2)cc1,,-2.53%

SMILES,outcome,"activity change, negative = cytotoxicity"
COc1ccc(CCNCC(O)COc2cccc(C)c2)cc1OC (stereo not given),,-2.46%
CC1(C)[C@@H]2CC[C@@]1(C)[C@H](OC(=O)CSC#N)C2,,3.69%
CC(C)(CO)[C@@H](O)C(=O)NCCC(=O)NCCSSCCNC(=O)CCNC(=O)[C@H](O)C(C)(C)CO,,1.88%
CC(C)(C)NC(=O)[C@H]1CC[C@H]2[C@@H]3CC=C4C=C(C(=O)O)CC[C@]4(C)[C@H]3CC[C@]12C,,4.42%
FC(F)OC(Cl)C(F)(F)F (stereo not given),inactive,
NC[C@@H]1O[C@H](O[C@H]2[C@H](O)[C@H](O[C@H]3[C@@H](O)[C@H](N)C[C@H](N)[C@H]3O[C@H]3O[C@H](CN)[C@H](O)[C@H](O)[C@H]3N)O[C@@H]2CO)[C@@H](N)[C@@H](O)[C@@H]1O,,-3.76% [at 5.34 µM]
CCCC(=O)Nc1ncnc2c1ncn2C1O[C@@H]2COP(=O)(O)O[C@H]2[C@H]1OC(=O)CCC (stereo not given in full),,1.84%
CCOc1ccc(CC2NC(=O)CCSSCC(C(=O)N3CCCC3C(=O)NC(CCCN)C(=O)NCC(N)=O)NC(=O)C(CC(N)=O)NC(=O)C(C(C)O)NC(=O)C(C(C)CC)NC2=O)cc1 (stereo not given) ([Mpa]Y(Et)ITNCP[Orn]G-NH2; disulfide 1-6; configuration not given here),,-8.08%
C[C@H](NCCc1ccc(O)cc1)[C@H](O)c1ccc(O)cc1,,0.715%
CN(C)CC(=O)O,inactive,
NCCCC(N)C(=O)O (stereo not given),,-8.57% [at 26.4 µM]
C[C@H]1O[C@]2(CS1)CN1CCC2CC1,,0.455%
CC(C)C(=O)OCC(=O)[C@@]12OC(C3CCCCC3)O[C@@H]1C[C@H]1[C@@H]3CCC4=CC(=O)C=C[C@]4(C)[C@H]3[C@@H](O)C[C@@]12C (stereo not given in full),inactive,
C[N+](C)(C)CCOP(=O)([O-])OP(=O)(O)OC[C@H]1OC(n2ccc(N)nc2=O)[C@H](O)[C@@H]1O (stereo not given in full),inactive [at 0.573 µM],
NC(=O)[C@@H]1CC[C@@H]2CN1C(=O)N2OS(=O)(=O)O,,-3.85%
NC(Cc1cc(I)c(Oc2cc(I)c(O)c(I)c2)c(I)c1)C(=O)O (stereo not given),inactive [at 26.4 µM],
CC1(C)S[C@@H]2[C@@H](N3C(=O)[C@@H](c4ccccc4)NC3(C)C)C(=O)N2[C@H]1C(=O)O,,4.88%
